The values below come from PubChem BioAssay (NCI).

Compounds without any hit were thinned out: in the full panel of roughly 83,000, 20% have a hit.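 Interpretation: 100, growth as untreated; towards 0, rising growth inhibition; 0, no net growth; 0 to -100, cell death. Compounds scoring below 10 were considered active.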 Unmarked numbers belong to inactive results. Active and inactive are the calls of the source.

This assay deals with HL-60(TB) leukemia. Briefly: NCI-60 one-dose screen, 48 h (100 = growth as untreated, 0 = no growth, -100 = all killed). To be noted: 10 µM unless noted.
For the compound `CCN(CC)CCCC(C)Nc1c2ccc(Cl)cc2nc2cc(OC)c(OC)cc12` (stereo not given), the growth is 6.67% (active).
Then `Oc1ccc(/C=C/c2ccc(O)cc2)cc1`, with 43.6%; and `COc1ccc(-c2cc(-c3nnc(SCC(=O)Nc4ccc(C(C)=O)cc4)o3)c3ccccc3n2)cc1`, with 69%.
Regarding `N#Cc1c(NN)n(C2OC(CO)C(O)C2O)c2ncnc(N)c12` (stereo not given), the growth was -52.1% (active).
Then `CCCCCCCC(=O)SCC/C=C/[C@@H]1CC(=O)NCc2cccc(n2)CN(Cc2ccc3ccccc3c2)CC(=O)N[C@@H](C(C)C)C(=O)O1`, with 11%; and `COC(=O)c1cccnc1`, with 102%.
Then `COCCn1cc(-c2nc(-c3cn(CCOC)c4ncccc34)cs2)c2cc(F)ccc21`, with 97.8%; and `O=c1[nH][n+](-c2ccc(Cl)cc2)no1`, with 24.9%.
Then `CC([C@H]1CCC2C3CCC4C[C@@H](N)CC[C@]4(C)C3CC[C@@]21C)N(C)C` (stereo not given in full), with 30.6%; and `C/C(=N\NC(=O)c1ccccc1N)c1ccccc1O`, with 40.8%; and `Cc1csc(N/N=C/c2ccncc2)n1`, with 92.6%.
As for `C/C(=N\Nc1ccc2ccccc2n1)c1ccccn1`, the growth was -39% (active).
For the compound `CN[C@@H](C)C(=O)N[C@H]1CCS[C@H]2CC(C)(C)[C@@H](C(=O)N[C@H]3c4ccccc4C[C@H]3OCC#CC#CCO[C@@H]3Cc4ccccc4[C@@H]3NC(=O)[C@H]3N4C(=O)[C@@H](NC(=O)[C@H](C)NC)CCS[C@H]4CC3(C)C)N2C1=O`, the growth is -47.4% (active).
On to `CCOC(=O)N1CCc2c(sc3c2C(=O)N[C@H](c2ccc(OC)cc2)N3)C1`, for which the growth is 99.8%.
Then `O=C1NC(=O)C(c2ccccc2)O1` (stereo not given), with 99.5%.
Then `COc1ccc(C2NN=C3c4ccccc4CCC32)cc1` (stereo not given), with 40.7%; and `CN(C)c1ccc(/C=C/c2sc3ccc4ccccc4c3[n+]2C)cc1`, with -41.8% (active); and `c1ccc(CNc2nc(Nc3ccccc3)nc3ccccc23)cc1`, with 95.6%.
With `Cc1ccc(NC(=O)c2sc3nc4c(cc3c2N)C(=O)CCC4)cc1Cl`, the growth is 106%.
Then `COCn1c(C(=O)OC)cc2oc(/C=C3/SC(=S)N(N)C3=O)cc21`, with 76.9%.
On to `CCOC(=O)C#Cc1c(C(=O)OCC)nnn1[C@@H]1O[C@H](COC)[C@@H](OC)[C@H]1OC`, for which the growth is 47.5%.
Then `COc1ccccc1OCC(O)CO` (stereo not given), with 74.1%; and `CCC(C)[C@H](NC(C)=O)C(=O)N[C@@H](CCCNC(=N)N)C(=O)N[C@@H](CCCCN)C(=O)N[C@@H](CC1CCC(O)CC1)C(=O)NC(C(=O)N[C@@H](CCSC)C(=O)N[C@@H](CCCNC(=N)N)C(=O)N[C@@]1(C)CCC/C=C\CCC[C@@](C)(C(=O)NC(C(=O)N[C@@H](CCC(=O)O)C(=O)N[C@@H](CC(C)C)C(=O)N[C@H](C(=O)N[C@@H](CCC(=O)O)C(N)=O)C(C)C)[C@@H](C)O)NC(=O)[C@H](CCC(N)=O)NC(=O)[C@H](CC(C)C)NC(=O)[C@H](CC(C)C)NC1=O)[C@@H](C)O` (stereo not given in full), with 97.3%.
With `Clc1ccc2[nH]cc(-c3cncn3CCc3ccccc3)c2c1`, the growth was 45.1%.
Take `Cc1ccc(Oc2nc3ccccc3cc2-c2nnc(Cn3c(COc4ccccc4)nc4ccccc43)o2)cc1`: the growth is -18.2% (active).
Then `O=C(CNc1ncco1)Nc1ccc(S(=O)(=O)c2ccc(NC(=O)CNc3ncco3)cc2)cc1`, with 44.8%; and `CCOC(=O)Nc1ccc2c3c(cccc13)-c1ccccc1-2`, with 6.94% (active).
Then `COc1c(O)c2c3c(c1OC)-c1ccccc1CC3N(S(=O)(=O)c1ccc(C)cc1)CC2` (stereo not given), with 5.73% (active); and `O=c1[nH]nc(-c2ccccc2)c2sc3ncc(-c4ccc(Br)cc4)n3c12`, with 12.7%; and `Nc1nc(N)c2cc(CNc3ccc(Cl)c(Cl)c3)ccc2n1`, with 1.98% (active).
For the compound `NC(=S)N/N=C/c1ccc(Cl)s1`, the growth was 102%.
Then `CC(C)(Cl)CCC1=C(Cl)C(=O)c2ccccc2C1=O`, with -10.1% (active); and `C=C(C)[C@@H]1C[C@H](O)Cc2cc(Cl)cc(Cl)c2N1`, with 112%.
Then `COc1cc2nc(Sc3sc(N)nc3C)n(-c3ccc(Oc4ccccc4)cc3)c(=O)c2cc1OC`, with 78.9%.
Then `COc1ncc(-c2ccc3nccc(-c4ccnnc4)c3c2)cc1NS(=O)(=O)c1ccc(F)cc1F`, with -13.8% (active).
With `CCc1cc(Cl)c(OC)c(C(=O)NCC2CCCN2CC)c1O` (stereo not given), the growth is 84.6%.
Then `CC(C)N=C(N)/N=C(\N)Nc1ccc2ccc3ccccc3c2c1`, with -47.8% (active); and `CC(C)(C)c1nn(-c2ccccc2)c2c1C(=O)CSC(c1ccc3c(c1)OCO3)N2` (stereo not given), with 89.5%; and `N#Cc1c2ccccc2c2n1-c1ccccc1OC(c1ccccc1)C2=O` (stereo not given), with 43.4%.
Then `COc1cccc(/C=C2\Oc3cc(OCCN4CCCC4)ccc3C2=O)c1`, with 99.6%.
